From PubChem BioAssay (Tox21)
Results filed as inconclusive are left out. Entries that show only a call come without a potency. The source made the active and inactive calls. Calls come from the whole dose curve; as a rule, active = well fitted inhibition curve with a large enough effect in the repeat runs; inconclusive = weak or mixed curves, or effect the other way; inactive = no such curve, though single readings can be large or run the other way.

Each compound was assayed against Nuclear receptor ROR-gamma (Homo sapiens) (UniProt P51449) (assay: qHTS assay to identify small molecule antagonists of the retinoid-related orphan receptor gamma (ROR-gamma) signaling pathway (AID 1159521; note: nearly all actives have a fitted effect of over 50% in size; for activity change, negative = inhibition: top concentration of the series differs between compounds)). Details: Tet-on RORgamma CHO cells, RORE-luciferase, 16 h; series mostly up to 92.4 µM.
From the text: U.S. Tox21 Program National Center for Advancing Translational Sciences [NCATS] NIH Chemical Genomics Center [NCGC] U.S. Environmental Protection Agency [EPA] National Institutes of Environmental Health Sciences [NIEHS] National Toxicology Program [NTP] U.S. Food and Drug Administration [FDA] Tox21 Assay Overview: Nuclear steroid hormone receptors are involved in many biological processes including inflammatory responses, cell proliferation, and apoptosis. Environmental factors or compounds disrupting these nuclear receptor pathways and gene expression may promote susceptibility to immunotoxicants and autoimmune diseases. One important group of these expression factors are the retinoid-related orphan receptors. To assess compounds that may interfere with the retinoid-related orphan receptor gamma (ROR-gamma) transcription factor, a cell-based luciferase assay was used. The CHO cell-based assay utilizes a TET-inducible ROR expression factor and ROR response element-LUC reporter gene. Reporter gene activity was induced using Doxycycline Hyclate and measured after 16 hr incubation. Tet-on ROR gamma CHO cells were used to screen against the Tox21 10K compound library for ROR gamma antagonists by quantification of decreased reporter gene activity in terms of decreased luminescence.
Tox21 Assay Protocol Summary: Tet-on ROR gamma CHO cells were dispensed at 1,000 cells in 4 uL of culture medium per well into white wall/solid bottom 1536-well plates using a Multidrop Combi (Thermo Scientific, Waltham, MA) dispenser. Following incubation at 37 C and 5% CO2 for 4 hr, 23 nL of compounds dissolved in DMSO, positive controls or DMSO only were transferred by a Pintool station (Kalypsys, San Diego, CA) and after 2 hr incubation at 37 C, one ul of 1 uM (final concentration) of Doxycycline Hyclate was added to all the wells by using a Flying Reagent Dispenser (FRD) (Aurora Discovery, San Diego, CA). After 16 hr incubation at 37 C and 5% CO2, 5 uL of ONE-Glo reagent (Promega Corporation, Madison, WI) was added to each assay plate using FRD. After 30 min incubation at room temperature, luminescence was quantified on a ViewLux plate reader (Perkin Elmer, Waltham, MA).
Potency is the fitted concentration of half-maximal effect.

**Q.** With `CCCCOC(=O)CCCCC(=O)OCCCC` as the compound, how does the Potency read?
**A.** inactive

**Q.** How did the Potency turn out when `COc1ccc(-n2nc(C(F)F)cc2-c2ccc(S(C)=O)cc2)cc1` (stereo not given) was run?
**A.** inactive

**Q.** How did the Potency turn out when `Nc1ccc(S(=O)(=O)NCc2ccccc2)cc1` was run?
**A.** inactive

**Q.** For `CCC(CO)(CO)[N+](=O)[O-]`, which Potency is on record?
**A.** inactive

**Q.** `CCN(CC)CCNC(=O)c1cc(Cl)c(N)cc1OC` was tested. Which Potency did it give?
**A.** inactive

**Q.** Which Potency does the source give for `CCCCCCOC(=O)CCCCC` here?
**A.** inactive

**Q.** With `Cc1ccc(Nc2c(F)cccc2Cl)c(CC(=O)O)c1` as the compound, how does the Potency read?
**A.** inactive

**Q.** For `CN1C(CSCC(F)(F)F)Nc2cc(Cl)c(S(N)(=O)=O)cc2S1(=O)=O` (stereo not given), which Potency is on record?
**A.** inactive

**Q.** `CC1CCCC(=O)C1=O` (stereo not given) was tested. Which Potency did it give?
**A.** inactive

**Q.** `C[C@@H]1C[C@H]2[C@@H]3CCC4=CC(=O)C=C[C@]4(C)[C@@]3(F)[C@@H](O)C[C@]2(C)[C@@]1(O)C(=O)COP(=O)(O)O` was tested. Which Potency did it give?
**A.** inactive

**Q.** For `CC(=O)C(C)=O`, which Potency is on record?
**A.** inactive

**Q.** For `Cc1c[nH]c2ccccc12`, which Potency is on record?
**A.** inactive

**Q.** Which Potency does the source give for `CC(=O)OCCC1CCCCC1` here?
**A.** inactive

**Q.** With `CC(=O)OCC(C)C` as the compound, how does the Potency read?
**A.** inactive

**Q.** With `CCC(CO)(CO)CO` as the compound, how does the Potency read?
**A.** inactive

**Q.** For `COC(=O)CC(C(C)=O)C(=O)OC` (stereo not given), which Potency is on record?
**A.** inactive

**Q.** How did the Potency turn out when `CC(C)(O)CCc1ccccc1` was run?
**A.** inactive

**Q.** Which Potency does the source give for `NC(=O)CCCCC(N)=O` here?
**A.** inactive

**Q.** How did the Potency turn out when `CC(C)(C)C1(CCc2ccc(Cl)cc2)CO1` (stereo not given) was run?
**A.** inactive

**Q.** `CC(O)Cn1cnc2c1c(=O)n(C)c(=O)n2C` (stereo not given) was tested. Which Potency did it give?
**A.** inactive

**Q.** For `Cc1cccc(C)c1NC(=O)c1cc(S(N)(=O)=O)c(Cl)cc1O`, which Potency is on record?
**A.** inactive

**Q.** For `O=[N+]([O-])c1ccc2ncccc2c1`, which Potency is on record?
**A.** inactive

**Q.** For `CC(C)(C(=O)c1cccnc1)c1cccnc1`, which Potency is on record?
**A.** inactive

**Q.** With `C1=CCC2CC=CC2C1` (stereo not given) as the compound, how does the Potency read?
**A.** inactive

**Q.** How did the Potency turn out when `c1ccc(CNc2ncnc3c2ncn3C2CCCCO2)cc1` (stereo not given) was run?
**A.** inactive

**Q.** With `CCOCCC(=O)OCC` as the compound, how does the Potency read?
**A.** inactive

**Q.** With `COc1ccc2nc(S(=O)Cc3ncc(C)c(OC)c3C)[nH]c2c1` (stereo not given) as the compound, how does the Potency read?
**A.** inactive

**Q.** How did the Potency turn out when `CC(C)C(O)C(C)(C)CO` (stereo not given) was run?
**A.** 22.4 µM (active)

**Q.** `CC(C)COC(=O)COc1cc(Cl)c(Cl)cc1Cl` was tested. Which Potency did it give?
**A.** inactive

**Q.** `CCCCCCC(O)CCCCCCCCCCC(=O)OC` (stereo not given) was tested. Which Potency did it give?
**A.** inactive

**Q.** With `FC(F)(F)C(F)(F)C(F)(F)C(F)(F)CCI` as the compound, how does the Potency read?
**A.** inactive

**Q.** `CC[C@H]1OC(=O)[C@H](C)[C@@H](O[C@H]2C[C@@](C)(OC)[C@@H](O)[C@H](C)O2)[C@H](C)[C@@H](O[C@@H]2O[C@H](C)C[C@H](N(C)C)[C@H]2O)[C@](C)(O)C[C@@H](C)/C(=N\OCOCCOC)[C@H](C)[C@@H](O)[C@]1(C)O` was tested. Which Potency did it give?
**A.** inactive

**Q.** With `CCC(Cl)CC(Cl)C(Cl)C(Cl)C(Cl)C(C)Cl` (stereo not given) as the compound, how does the activity change, negative = inhibition read?
**A.** 79.2% [at 19 µM] (inactive)

**Q.** For `Cc1ccc2nc(N)[nH]c(=O)c2c1Sc1ccncc1`, which Potency is on record?
**A.** inactive

**Q.** How did the Potency turn out when `CCN(CC)C(=O)N1CCN(C)CC1` was run?
**A.** inactive

**Q.** For `O=C(Oc1ccccc1)c1ccc2ccccc2c1O`, which Potency is on record?
**A.** inactive

**Q.** For `CC(=O)OC(C)C[N+](C)(C)C` (stereo not given), which Potency is on record?
**A.** inactive

**Q.** Which Potency does the source give for `CC12CC3CC(C)(C1)CC(N)(C3)C2` here?
**A.** inactive

**Q.** How did the Potency turn out when `CNCc1ccc(NC(=O)c2c[nH]c3c2C(=O)CCC3)cc1` was run?
**A.** inactive

**Q.** `CCC1CCC(CCC(=O)O)C1` (stereo not given) was tested. Which Potency did it give?
**A.** inactive
